# Measurements: PubChem BioAssay (EPA / NIEHS)
# Inconclusive results are not listed. Active and inactive are the calls of the source. Rule for the calls: active = hit-call score of the fitted dose curve at least 0.9, where 1 is the maximum; inconclusive = response in the unintended direction; inactive = score below 0.9.
# Target: Nuclear receptor subfamily 1 group I member 2 (Homo sapiens) (UniProt O75469)
# Assay: ATG_PXR_TRANS: Attagene TRANS-FACTORIAL HepG2 Assay for human Pregnane X Receptor (PXR) (AID 2283008)
# How it was run: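 Trans-factorial format: exogenous NR-Gal4 fusion activity, not endogenous factor, in transfected human HepG2 liver cells. After 24 h dosing, RNA isolated, reverse-transcribed, amplified and resolved by capillary electrophoresis; induction scored versus DMSO.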
# Chain of Nuclear receptor subfamily 1 group I member 2 (Homo sapiens) (O75469 whole entry, looked up): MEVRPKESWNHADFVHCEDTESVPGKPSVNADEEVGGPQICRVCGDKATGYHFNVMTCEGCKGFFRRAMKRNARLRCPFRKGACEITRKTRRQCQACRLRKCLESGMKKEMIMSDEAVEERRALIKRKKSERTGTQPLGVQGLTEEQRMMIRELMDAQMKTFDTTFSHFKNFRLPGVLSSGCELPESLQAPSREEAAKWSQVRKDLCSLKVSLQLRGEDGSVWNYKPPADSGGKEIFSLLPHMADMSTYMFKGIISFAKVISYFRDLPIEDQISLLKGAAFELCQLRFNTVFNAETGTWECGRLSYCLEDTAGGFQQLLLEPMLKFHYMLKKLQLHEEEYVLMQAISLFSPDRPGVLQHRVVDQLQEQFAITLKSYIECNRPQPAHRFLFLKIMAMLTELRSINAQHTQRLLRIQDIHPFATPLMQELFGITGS
SMILES,outcome,AC50
CCOCN(C(=O)CS(=O)(=O)O)c1c(C)cccc1CC,inactive,
F[Si-2](F)(F)(F)(F)F,inactive,
CNS(=O)(=O)C(F)(F)C(F)(F)C(F)(F)C(F)(F)C(F)(F)C(F)(F)C(F)(F)C(F)(F)F,inactive,
CSc1ccc(Cl)cc1,inactive,
Cc1ccc(O)c(-n2nc3ccccc3n2)c1,,14.6 µM (active)
CC(C)Nc1ccc(NC(C)C)c2c1C(=O)c1ccccc1C2=O,,0.16 µM (active)
C#CC(O)CCC (stereo not drawn),inactive,
OCCCc1cccnc1,inactive,
CC(C)CCCC(C)CCO (stereo not drawn),inactive,
CCC/C=C/CO,inactive,
CC(C)OC=O,inactive,
CCc1cccc(C)c1N(C(=O)C(=O)O)C(C)COC (stereo not drawn),inactive,
C[C@]12CC[C@H]3C(=CCc4cc(O)ccc43)[C@@H]1CCC2=O,,26.6 µM (active)
CC(C)OC(=O)COc1ccc(Cl)cc1Cl,inactive,
O=C(O)CCC(F)(F)C(F)(F)C(F)(F)C(F)(F)C(F)(F)C(F)(F)C(F)(F)F,inactive,
CC(C)(C)c1cc(Cc2cc(C(C)(C)C)c(O)c(C(C)(C)C)c2)cc(C(C)(C)C)c1O,,0.631 µM (active)

SMILES,outcome,AC50
CC1=CC2C3C=CC(C3)C2C1C (stereo not drawn),,0.387 µM (active)
O=C(Cl)C(F)(F)C(F)(F)C(F)(F)C(F)(F)C(F)(F)C(F)(F)F,inactive,
Nc1c(Br)cc([N+](=O)[O-])cc1Br,,26.8 µM (active)
Nc1cc([N+](=O)[O-])cc(Cl)c1O,inactive,
c1ccc(C[P+](c2ccccc2)(c2ccccc2)c2ccccc2)cc1,inactive,
O=C1C=CC(=O)N1c1ccc(Cc2ccc(N3C(=O)C=CC3=O)cc2)cc1,inactive,
CC(C)(C)C(=O)C1C(=O)c2ccccc2C1=O,,22.4 µM (active)
NC(=O)C(F)(F)C(F)(F)C(F)(F)C(F)(F)C(F)(F)C(F)(F)C(F)(F)F,inactive,
C=CC(=O)OCC(F)(F)C(F)(F)C(F)(F)COC(=O)C=C,inactive,
OCCCC(F)(F)C(F)(F)C(F)(F)C(F)(F)C(F)(F)C(F)(F)C(F)(F)C(F)(F)F,inactive,
N#Cc1ccccc1O,inactive,
CCCCCCCCCc1ccc(OCCO)cc1,,0.732 µM (active)
CCCCCCCCCCCC(=O)Cl,inactive,
CN(C)C(C)(C)CO,inactive,
Cc1ccc(O)cn1,inactive,
Cc1cc(O)c(C(C)(C)C)cc1C(C)(C)C,,3.47 µM (active)

# Target: human Retinoic Acid Receptor gamma (RARg), RARG (gene 5916) (UniProt P13631)
# Assay: ATG_RARg_TRANS: Attagene TRANS-FACTORIAL HepG2 Assay for human Retinoic Acid Receptor gamma (RARg) (AID 2283009)
# How it was run: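 Readout: reporter transcript levels via RT-PCR, 6-FAM primer-extension labelling, HpaI digestion and capillary electrophoresis. Cells: HepG2 carrying transfected RARg-GAL4 chimera plus UAS reporter set. Dosing 24 h; DMSO negative control.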
# Chain of human Retinoic Acid Receptor gamma (RARg), RARG (gene 5916) (P13631 whole entry, looked up): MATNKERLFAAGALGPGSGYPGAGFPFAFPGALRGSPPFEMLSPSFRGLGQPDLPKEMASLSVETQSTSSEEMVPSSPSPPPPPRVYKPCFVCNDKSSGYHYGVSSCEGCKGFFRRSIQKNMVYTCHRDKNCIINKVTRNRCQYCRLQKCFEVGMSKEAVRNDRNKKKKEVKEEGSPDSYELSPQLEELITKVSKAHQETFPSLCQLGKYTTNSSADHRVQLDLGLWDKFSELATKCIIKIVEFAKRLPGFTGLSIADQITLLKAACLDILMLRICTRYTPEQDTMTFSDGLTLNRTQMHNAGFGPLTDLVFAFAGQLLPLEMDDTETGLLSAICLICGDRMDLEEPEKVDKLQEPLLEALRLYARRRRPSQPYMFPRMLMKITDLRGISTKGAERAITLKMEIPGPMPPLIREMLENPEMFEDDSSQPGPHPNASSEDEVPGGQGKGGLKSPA
row,SMILES,outcome
1,CNS(=O)(=O)C(F)(F)C(F)(F)C(F)(F)C(F)(F)C(F)(F)C(F)(F)C(F)(F)C(F)(F)F,inactive
2,CC(C)Nc1ccc(NC(C)C)c2c1C(=O)c1ccccc1C2=O,inactive
3,C[C@]12CC[C@H]3C(=CCc4cc(O)ccc43)[C@@H]1CCC2=O,inactive
4,CC(C)OC(=O)COc1ccc(Cl)cc1Cl,inactive
5,CC(C)(C)c1cc(Cc2cc(C(C)(C)C)c(O)c(C(C)(C)C)c2)cc(C(C)(C)C)c1O,inactive
6,O=C(Cl)C(F)(F)C(F)(F)C(F)(F)C(F)(F)C(F)(F)C(F)(F)F,inactive
7,c1ccc(C[P+](c2ccccc2)(c2ccccc2)c2ccccc2)cc1,inactive
8,NC(=O)C(F)(F)C(F)(F)C(F)(F)C(F)(F)C(F)(F)C(F)(F)C(F)(F)F,inactive
9,OCCCC(F)(F)C(F)(F)C(F)(F)C(F)(F)C(F)(F)C(F)(F)C(F)(F)C(F)(F)F,inactive
10,N#Cc1ccccc1O,inactive
11,CCCCCCCCCc1ccc(OCCO)cc1,inactive
